Screening data from PubChem BioAssay.
Compounds with a hit are over-represented: about 8% of the library has one in this group of screens.
HCMV antiviral = inhibitors of human cytomegalovirus | HFF cells, HCMV-luciferase reporter, 72 h; hits give low values | activity change, negative = inhibition, % at 57.5 µM | hit rate 4.5% among 410,000 | AID 1259415; in the data active = activity change below about -60%; inconclusive = no clear call, values can overlap the other calls; inactive = above about -39%; also: % is scaled to controls: 0 for no effect and ±100 for the full control effect
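Cell-based, HFFs, 1000 cells/well, 16 h 37C; cpds in DMSO + HCMV-luc, MOI 1 PFU/cell; 72 h 37C; OneGlo luminescence after 5 min RT; norm. to buffer vs Salinomycin 10uM.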
MARV entry inh = inhibitors of Marburg virus binding or cell entry. Marburg virus pseudotyped entry inhibition, cell reporter. hit rate 1.8% among 300,000. Potency, µM (doses to about 37.8 µM), for inactives: at the top dose activity change, negative = inhibition, usual class: inhibitors. AID 540276; calls by dose curve; tested in HEK293 cells; also: potency is read from the fitted curve at half-maximal effect; % is scaled to controls: 0 for no effect and ±100 for the full control effect
FMDV inh = foot and mouth disease virus antiviral activity; Potency, µM (series often up to 57.9 µM), for inactives: at the top dose activity change, negative = inhibition, hits mostly inhibitors; hit rate 1.2% among 410,000; FMDV antiviral cell-based qHTS; calls by dose curve; tested in HEK293T cells; also: read-out not given here; potency is read from the fitted curve at half-maximal effect; % is scaled to controls: 0 for no effect and ±100 for the full control effect; nearly all actives have a fitted effect of over 45% in size
HCV inh = blocks hepatitis C virus; Huh7.5.1 HCVcc-Cre infection, luciferase reporter, 44 h; AID 651820; hit rate 3.4% among 340,000; Potency, µM (top dose mostly 41.8 µM), for the others: at the top dose activity change, negative = inhibition, actives largely listed as inhibitors; active = well fitted inhibition curve with a large enough effect; inconclusive = small, poorly fitted or top-dose-only effect, or another doubt; inactive = no such curve, though single readings can be large or run the other way; also: potency is read from the fitted curve at half-maximal effect; % is scaled to controls: 0 for no effect and ±100 for the full control effect
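A cell-based infection assay in which seeded cells (1,000 per well) receive test compound after 4 h, are inoculated with HCVcc-Cre at approximately 0.5 moi, and are incubated 44 h before luminescence detection.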
Lassa entry inh = Lassa virus entry inhibition. Lassa virus pseudotype entry inhibition, cell reporter. hit rate 1.2% among 300,000. AID 540256. Potency, µM (top dose mostly 37.9 µM), without a hit: at the highest dose activity change, negative = inhibition, actives largely listed as inhibitors; calls by dose curve; tested in HEK293 cells; also: potency is read from the fitted curve at half-maximal effect; % is scaled to controls: 0 for no effect and ±100 for the full control effect; nearly all actives have a fitted effect of over 50% in size
SARS PLpro yeast = SARS-CoV PLP inhibition in yeast | S. cerevisiae expressing SARS-CoV PLpro, growth rescue | Potency, µM (top dose mostly 32.9 µM), for the others: at the top dose activity, positive = growth rescue, hits mostly activators | hit rate 0.19% among 330,000 | AID 485353; calls by dose curve; also: potency is read from the fitted curve at half-maximal effect; 0% is about no effect; nearly all actives have a fitted effect of over 55% in size
Active calls of the source: *; ? = inconclusive; . = not tested or not shown; + = active, no number; [ ] = remark or other dose.

SMILES | HCMV antiviral | MARV entry inh | FMDV inh | HCV inh | Lassa entry inh | SARS PLpro yeast
O=[N+]([O-])c1ccc(Cc2ccc([N+](=O)[O-])cc2)cc1 | -1 | ? | -19% | 0% | 2%[46.1 µM] | .
Cc1nonc1NC(=O)CSc1nc(C23CC4CC(CC(C4)C2)C3)nc2ccccc12 | -69* | . | -22% | ? | . | 1%
CCCn1c(Nc2nc3ccccc3n2C)nc2ccccc21 | -100* | ? | ? | ? | -14% | -20%
COc1ccc(-c2cc(OC(=O)c3ccccc3Cl)c3c(C)oc(C)c3c(=O)c2)cc1OC | -6 | ? | -1% | . | -24%[46.1 µM] | .
Oc1ccc(C=NNc2nc3ccccc3s2)c(O)c1 | -63* | ? | 13% | ? | ? | .
COC(=O)c1ccccc1NC(=O)c1nc(S(=O)(=O)Cc2cccc(C)c2)ncc1Cl | -60* | 2%[46.1 µM] | ? | . | 0%[46.1 µM] | .
CC(=O)Nc1ccc(Nc2nc(-c3sc(C)nc3C)cs2)cc1 | -29 | -40% | 32µM* | ? | ? | 3%
CCOC(=O)C1CCN(C(=O)CCCCn2c(=O)[nH]c3ccccc3c2=O)CC1 | -79* | 0% | -2% | -10% | -29% | 1%
Cc1ccc(C)c(N2CCN(C(=O)c3c(C)oc4nc(C)nc(N5CCOCC5)c34)CC2)c1 | -34 | . | -24% | . | -5%[46.1 µM] | .
O=C(NCc1ccncc1)c1ccc(-c2ccc(F)c(F)c2)c2ccoc12 | -73* | . | ? | . | . | .
Cc1ccc(N(Cc2cccs2)C(=O)COc2ccccc2[N+](=O)[O-])cc1 | -68* | ? | 26% | . | ? | .
O=c1[nH]cnc2c1c(-c1ccccc1)cn2-c1ccccc1 | -21 | . | -12% | -1% | . | -12%
COc1ccc(NC(=O)c2ccc(COCC(F)(F)F)cc2)cc1OC | -24 | ? | -19% | -28% | 0% | 3%
CCOc1ccccc1CNS(=O)(=O)c1ccc2c(c1)CCCN2C(C)=O | ? | . | 14% | . | -17%[46.1 µM] | .
CCCOc1ccc2oc(=O)c3c(c2c1)CCCN3C(=O)CN1CCc2ccccc2C1 | -36 | ? | -18% | ? | ? | -8%
CCOc1ccc(Br)cc1S(=O)(=O)Nc1cccc(S(=O)(=O)N(C)c2ccccc2)c1 | -20 | 7.9µM* | -19% | -23% | -28% | 4%
Cc1ccc(-n2nc3c(=O)n(CC(=O)c4ccc(F)cc4)nc(C)c3c2C)cc1 | -31 | 28% | 25µM* | ? | 2% | ?
CCOc1ccc2[nH]c3c(NCCO)ncnc3c2c1 | 48 | . | 13% | 13% | . | -1%
N#CCSc1nc2ccccc2c2nc3ccccc3n12 | -103* | ? | ? | ? | 3% | -30%
COC(=O)c1cccc(Nc2c(-c3ccc(SC)cc3)nc3nc[nH]n23)c1 | 80 | . | 53% | . | -19%[46.1 µM] | .
CCn1cc(C(=O)NCCCO)c(=O)c2cc(F)c(N3CCN(C)CC3)cc21 | 19 | . | -9% | 6% | . | 0%
COc1ccc(CNC(=O)C2CCN(S(=O)(=O)N3CCCC3)CC2)cc1 | + | . | -23% | -3% | . | -4%
O=C1C=CC(=O)N1CCCCCCCCCCN1C(=O)C=CC1=O | -34 | ? | 20µM* | ? | ? | .
Cc1ccc(N(CCCCN2C(=O)c3ccccc3C2=O)C(=O)c2cccc([N+](=O)[O-])c2)cc1 | -24 | -9% | -27% | -13% | -2% | -6%
CCn1cc(C(=O)OCC(=O)NCc2ccccc2Cl)c(=O)c2ccc(C)nc21 | -102* | 8%[46.1 µM] | -23% | -13% | -13% | 1%
SMILES | HCMV antiviral | MARV entry inh | FMDV inh | HCV inh | Lassa entry inh | SARS PLpro yeast
COc1ccc(NC(=O)C2CCN(S(=O)(=O)c3ccc4c(c3)CCCC(=O)N4)CC2)cc1OC | 38 | . | -14% | . | -18%[46.1 µM] | .
CSc1nnc(CNS(=O)(=O)c2ccc(F)cc2F)n1-c1ccccc1C | . | . | 3% | . | . | .
Cc1ccc([N+](=O)[O-])cc1S(=O)(=O)NCC1COc2ccccc2O1 (stereo not given) | -68* | . | 12% | ? | . | -7%
Cc1nc2n(c(=O)c1CCN1CCC(c3noc4cc(F)ccc34)CC1)CCCC2 | -28 | 11µM* | -15% | ? | . | 4%
O=S(=O)(NC1CCc2ccccc21)c1ccc(S(=O)(=O)N2CCCC2)cc1 (stereo not given) | 5 | ? | . | 11µM* | ? | 14%
O=C(CCN1C(=O)/C(=C/c2cccs2)SC1=S)Nc1ccccn1 | -26 | . | -20% | -11% | . | 0%
CCc1cc2c(nc1CC)CCN(CCC(C)=NOC[C@@H](O)[C@H]1O[C@@H]3OC(C)(C)O[C@H]3[C@@H]1O)C2 | . | -6%[14.2 µM] | . | . | . | .
CC(=O)N1CCSc2ccc(S(=O)(=O)Nc3ccccc3C)cc21 | -12 | 12%[46.1 µM] | -4% | 11µM* | ? | 1%
COc1ccc(C)c2sc(NC(=O)c3ccc(S(=O)(=O)N4CCCCC4)cc3)nc12 | -8 | . | -13% | . | -11%[46.1 µM] | .
Cc1cccc(C)c1NC(=O)CN(C)C(=O)c1cccc(S(=O)(=O)N2CCN(c3ccc(F)cc3)CC2)c1 | -87* | ? | ? | ? | ? | -3%
COc1ccc(NC(=O)c2cc(F)cc(F)c2)cc1S(=O)(=O)N1CCCCC1 | ? | ? | -25% | 10µM* | -29%[46.1 µM] | 0%
O=C(CNC(=O)c1ccccc1Cl)OCc1cc(=O)n2ccsc2n1 | 6 | . | -22% | . | -3%[46.1 µM] | .
Cc1ccc(-c2nnn3c2nc(NCc2ccc4c(c2)OCO4)c2ccccc23)cc1 | 50 | 1%[46.1 µM] | 6% | . | 6%[46.1 µM] | .
Cc1cc(CNC(=O)CCN2Cc3cc(Cl)ccc3OC(C)C2)nn1C (stereo not given) | . | . | 19% | . | . | .
Nc1nc(NC(=O)c2ccccc2)nn1-c1ccccc1 | -13 | ? | 53% | 8% | 21% | 9%
Cc1ccccc1NC(=O)Cn1c(=O)n(CCC(=O)N2CCc3ccccc3C2)c(=O)c2ccccc21 | 13 | 11%[46.1 µM] | 12% | . | 2%[46.1 µM] | .
CC(=O)Nc1sc2c(c1C#N)CCCC2 | 49 | 20%[46.1 µM] | 38% | 11µM* | 7% | .
Cc1c(Cl)cccc1NC(=O)CCC(=O)N/N=C/c1ccc[nH]1 | -100* | 3.2µM* | 0% | 1µM* | ? | -1%
CCNc1nc(Oc2ccccc2)nc(O[C@@H](C)C(=O)OCC)n1 | . | 0% | . | . | . | .
Cc1cccc(-n2c3nc(=O)[nH]c(=O)c-3cc3ccc(Cl)cc32)c1C | -24 | ? | ? | . | 0%[46.1 µM] | .
CCn1c(SCC(=O)N2CCN(c3ccccc3)CC2)nnc1-c1c[nH]c2ccccc12 | -75* | . | ? | 8.9µM* | . | 2%
CCn1c2ccccc2c2nnc(N3CCN(c4ccc(OC)cc4)CC3)nc21 | ? | . | -16% | . | -12%[46.1 µM] | .
CC(C)c1ccc(OCc2ccc(C(=O)N3CCN(c4ccccn4)CC3)cc2)cc1 | -25 | ? | ? | 5µM* | ? | -35%
O=C(NCc1ccccc1C(F)(F)F)c1cccc2c1C(=O)c1ccc(N3CCC(N4CCCCC4)CC3)cc1S2(=O)=O | -100* | . | -6% | . | . | .
